About 14,000 (4.5%) of roughly 310,000 compounds showed an effect of 50% or more. The effect is printed as a negative number. Only a selection was taken, and strong results are over-represented in it overall.
These compounds were tested against human ether-à-go-go-related gene (hERG) potassium channel (human, UniProt Q12809) (assay: primary screen, population patch clamp on CHO cells stably expressing hERG; higher = less effect of the substance).
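Also: peak tail current of the secondary pulse compared with the same well before compound.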

Sequence of human ether-à-go-go-related gene (hERG) potassium channel (Q12809 whole entry, looked up): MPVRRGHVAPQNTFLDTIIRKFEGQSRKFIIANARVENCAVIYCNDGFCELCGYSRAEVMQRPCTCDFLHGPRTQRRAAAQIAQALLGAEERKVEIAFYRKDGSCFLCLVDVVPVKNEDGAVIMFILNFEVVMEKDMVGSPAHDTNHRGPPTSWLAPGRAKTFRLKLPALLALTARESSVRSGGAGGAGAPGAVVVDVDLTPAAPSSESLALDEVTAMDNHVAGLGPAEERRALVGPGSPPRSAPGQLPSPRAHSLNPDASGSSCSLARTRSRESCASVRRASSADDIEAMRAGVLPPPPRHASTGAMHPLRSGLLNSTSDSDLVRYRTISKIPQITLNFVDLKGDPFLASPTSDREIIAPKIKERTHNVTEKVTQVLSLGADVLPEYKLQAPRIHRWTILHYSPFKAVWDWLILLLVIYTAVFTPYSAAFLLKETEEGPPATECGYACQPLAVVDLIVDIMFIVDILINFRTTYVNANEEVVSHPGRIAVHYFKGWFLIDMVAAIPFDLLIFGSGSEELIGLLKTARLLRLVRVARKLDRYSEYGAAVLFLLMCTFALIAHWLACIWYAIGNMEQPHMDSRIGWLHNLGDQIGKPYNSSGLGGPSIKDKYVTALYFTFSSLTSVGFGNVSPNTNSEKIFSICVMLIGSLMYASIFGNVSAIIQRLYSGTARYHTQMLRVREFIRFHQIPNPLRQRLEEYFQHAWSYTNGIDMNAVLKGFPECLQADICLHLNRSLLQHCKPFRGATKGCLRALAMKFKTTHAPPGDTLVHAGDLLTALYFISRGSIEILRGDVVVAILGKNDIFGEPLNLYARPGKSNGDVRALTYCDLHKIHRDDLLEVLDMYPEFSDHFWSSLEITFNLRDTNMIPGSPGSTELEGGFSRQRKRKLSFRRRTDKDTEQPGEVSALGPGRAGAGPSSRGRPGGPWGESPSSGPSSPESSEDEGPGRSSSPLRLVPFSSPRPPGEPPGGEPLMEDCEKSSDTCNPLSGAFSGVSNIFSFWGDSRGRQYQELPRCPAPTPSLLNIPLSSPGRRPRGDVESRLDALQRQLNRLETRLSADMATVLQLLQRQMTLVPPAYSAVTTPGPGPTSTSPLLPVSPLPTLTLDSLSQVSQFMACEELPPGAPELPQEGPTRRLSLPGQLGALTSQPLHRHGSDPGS

Row | SMILES | hERG current change (%, negative = inhibition) at 10uM [%]
1 | Cn1cnc2cc(NCc3ccccc3Cl)ccc21 | -35
2 | CC(C)N(C(=O)COC(=O)c1ccc(O)cc1)C(C)C | -1.54
3 | CN1CCC(NCCC(c2ccc(F)cc2)c2ccc(Cl)cc2)CC1 (stereo not drawn) | -71.5
4 | Cc1cc(C)n2nc(SCC(=O)c3cc(C)n(CC4CCCO4)c3C)nc2n1 (stereo not drawn) | 1.05
5 | Cc1cccn2c(CNCC3OCCc4ccccc43)c(C(=O)N3CCCCC3)nc12 (stereo not drawn) | -19.5
6 | COc1cccc(NC(=O)Cn2c(=O)n(CCC(=O)NC3CCN(Cc4ccccc4)CC3)c(=O)c3ccccc32)c1 | -57.6
7 | O=C(CCC1CCN(Cc2ccc(C#CCCO)cc2)CC1)NC1CC1 | -46.7
8 | O=S(=O)(c1ccc(NC(=S)Nc2ccc3c(c2)OCO3)cc1)N1CCOCC1 | 13.1
9 | COc1cc(CNCc2ccccn2)ccc1OCC(=O)NC(C)(C)C.Cl | 0.777
10 | CC(=O)NC1(C(F)(F)F)N=C2SCCN2C1=O (stereo not drawn) | 7.4
11 | CCCc1nc(C)c2c(=O)[nH]c(-c3cc(S(=O)(=O)N4CCN(CC)CC4)ccc3OCC)nn12.O=C(O)CC(O)(CC(=O)O)C(=O)O | 0.215
12 | Cc1ccccc1N1CCN(C2CCCN(C(=O)CCC3(C)CC3)C2)CC1 (stereo not drawn) | -48.6
13 | O=c1c2ccccc2nc(/C=C/c2ccco2)n1-c1ccccc1O | -13.3
14 | COC(=O)CSc1[nH]c(=O)cc(C)c1C#N | 19.9
15 | Cc1cc(C(=O)Nc2ccccc2N2CCOCC2)c(C)o1 | -18.1
16 | c1ccc(Cn2ncc3c(Nc4ccccc4)ncnc32)cc1 | 6.01
17 | O=C(Nc1ccnn1C1CCN(CC2CC=CCC2)CC1)c1ccccc1Cl (stereo not drawn) | -70.7
18 | Cc1cc(Br)c(NC(=O)Cn2c([N+](=O)[O-])cnc2C)cc1C | 4.01
19 | C[N+]1(CC(O)COc2ccccc2)CCN(C(=O)c2ccc([N+](=O)[O-])cc2)CC1.[I-] (stereo not drawn) | -9.95
20 | Nc1nc(N2CCOCC2)nc2ccccc12 | -19.7
21 | Cc1nonc1OCCN1CCN(c2ccc([N+](=O)[O-])cc2)CC1 | -98.3

Row | SMILES | hERG current change (%, negative = inhibition) at 10uM [%]
22 | O=C(Nc1cccnc1)c1ccc(Cl)c(Cl)c1 | 10.3
23 | O=C1OCCC1Sc1nc2ccccc2c(=O)n1Cc1ccccc1 (stereo not drawn) | -82.4
24 | Cc1cccc(-c2noc(-c3ccno3)n2)c1 | -53
25 | CC(C)(O)C#Cc1ccc(CN2CCN(Cc3ccsc3)C(CCO)C2)cc1 (stereo not drawn) | -21.6
26 | CCC(Oc1ccccc1)C(=O)NC1CCCCCC1 (stereo not drawn) | -0.406
27 | Cc1ccc(C(=O)N(C)CCOc2ccccc2)cc1S(=O)(=O)N1CCCCC1 | -51.4
28 | COc1cc(CNc2nc(C)c([N+](=O)[O-])c(C)c2C#N)cc(OC)c1 | 10.8
29 | CCCOc1ccc(C2=CSC3=NCCN23)cc1Cl | -67.8
30 | CC1(c2nnc(-c3ccccc3)o2)CC(c2c(Cl)cccc2Cl)=NO1 (stereo not drawn) | 23.4
31 | COc1ccc(NC(=S)NN(C)C(=S)Nc2ccc(OC)cc2)cc1 | 26.1
32 | O=C(CN1C(=O)CSc2ccc(S(=O)(=O)N3CCOCC3)cc21)NCCCN1CCCCC1 | 18
33 | O=C(CCC(F)(F)F)N1CCC(CO)(CCc2ccccc2)CC1 | -12
34 | CCN1CCN(c2nc(Nc3ccccc3)nc(N)c2[N+](=O)[O-])CC1 | -63
35 | Cc1ccc(Cl)c(OCCN2CCCC(C)C2)c1.O=C(O)C(=O)O (stereo not drawn) | -41.8
36 | Cc1ccc(N(CC(=O)Nc2c(C)cccc2C)S(C)(=O)=O)cc1 | 1.65
37 | CN(Cc1cnn(C)c1)Cc1nc(-c2ccc(Cl)cc2)no1 | -4.26
38 | COc1ccc(N(CC(=O)NCc2ccc3c(c2)OCO3)S(C)(=O)=O)cc1OC | 1.12
39 | Cc1ccc(NC(=O)CSCC(=O)Nc2cc(Cl)ccc2N2CCN(C)CC2)cc1 | -53.1
40 | CCOCCCNC(C(=O)Nc1ccc(OC)c(Cl)c1)c1ccccc1 (stereo not drawn) | -35.1
41 | O=C(Cn1nc(C(=O)O)c2ccccc2c1=O)Nc1ccc(F)cc1 | 8.44
42 | CN1CCC(N(C)S(=O)(=O)c2ccc(NC(=O)COc3ccc(F)cc3)cc2)CC1 | 0.996

Row | SMILES | hERG current change (%, negative = inhibition) at 10uM [%]
43 | O=C(c1cc(COc2ccc(F)cc2Cl)on1)N1CCCCCC1 | -3.89
44 | Cc1ccc(S(=O)(=O)N2CCN(Cc3cc(=O)n4ccccc4n3)CC2)c(C)c1 | -80.6
45 | O=C(CCN1c2ccccc2Sc2ccccc21)OCc1nnc(-c2ccccc2)o1 | 5.92
46 | Cc1cccc(N2CCc3c2nc2ccccc2c3N)c1.O=C(O)C(=O)O | -53.7
47 | O=C(c1ccccc1F)N1CCN(c2ccccn2)CC1 | 4.54
48 | O=C(NCc1ccc2c(c1)OCO2)C1CC(=O)N(C2CCCCCC2)C1 (stereo not drawn) | -11.3
49 | CC(NC1c2ccccc2-c2ccccc21)c1ccccc1 (stereo not drawn) | 9.54
50 | O=C(NCC(c1ccco1)N1CCCC1)c1ccccc1F (stereo not drawn) | 3.76
51 | Cc1cc(=O)[nH]c(N2CCN(Cc3ccccc3)CC2)n1 | -2.95
52 | O=C(CCN1CCN(c2ccccc2)CC1)Nc1ccccc1 | -22.9
53 | O=C1OCCN/C1=C\C(=O)c1ccc(Cl)cc1 | 14.5
54 | Cc1nc(CCNC(=O)COc2ccccc2)cs1 | 17.2
55 | CCNC(=O)COc1ccc(S(=O)(=O)Nc2ccccc2)cc1 | -1.85
56 | Cc1ccc(NCc2nnc(SCC(N)=O)n2CC2CCCO2)c(C)c1 (stereo not drawn) | 8.71
57 | Cc1cccnc1NC(=O)CNC(=O)COc1ccccc1 | 6.69
58 | O=S(=O)(c1ccccc1)N1CCC(Oc2ccc(-n3cnnn3)cc2)CC1 | -74.8
59 | CC(C)(C)C(=O)NCCCc1nc2ccccc2n1CCCOc1ccc(Cl)cc1 | -57.2
60 | Cc1ccc(-c2nn3c(C)nnc3c3ccccc23)cc1S(=O)(=O)NCCO | 11
61 | COc1ccc(C(=O)N2CCC(C(=O)NC3CC3)CC2)cc1 | 4.25
62 | CC12CCC(=O)N1C(C(=O)NCc1ccccc1Cl)CS2 (stereo not drawn) | -9.42
63 | CCOC(=O)c1c(CN2CCOCC2)oc2ccc(OC)cc12 | -7.29

Row | SMILES | hERG current change (%, negative = inhibition) at 10uM [%]
64 | CC(=O)Nc1ccc(S(=O)(=O)N2CCN=C2C)cc1 | 5.24
65 | COc1ccc(C(C(=O)NC(C)(C)C)N(Cc2cccnc2)C(=O)CCC(=O)Nc2cc(C)on2)cc1 (stereo not drawn) | 10.9
66 | CSc1cccc(NC(=O)COC(=O)C2CCN(S(=O)(=O)c3ccccc3)CC2)c1 | 4.09
67 | Brc1ccc2ncnc(NCc3ccccc3)c2c1 | -10.3
68 | CCSc1nnc(NC(=O)[C@@H](NC(=O)c2ccccc2F)C(C)C)s1 | -8.27
69 | I.c1ccc2c(c1)nc(N1CCCCCC1)c1ccccc12 | 0.834
70 | Cc1ccc(Nc2cccccc2=O)cc1 | -4.5
71 | CCOc1ccc2ncc(S(=O)(=O)c3ccccc3)c(N3CCN(c4ccc(OC)cc4)CC3)c2c1 | -10.9
72 | COc1ccc(NC(=O)COc2ccccc2F)cc1S(=O)(=O)N1CCCCC1 | 6.02
73 | Cc1cccc(C(=O)OCC(=O)c2ccc(CC(=O)N3CCOCC3)s2)c1C | -52.4
74 | O=C(CNc1cccc(S(=O)(=O)N2CCCC2)c1)Nc1ccc(C(F)(F)F)cc1 | 15.1
75 | O=C(CCC(=O)OCC(=O)c1ccc(-c2ccccc2)cc1)Nc1cccc(Cl)c1 | 1.65
76 | CC(=O)n1cc([C@@H]2C=C(C(=O)N3CCOCC3)O[C@H](OCc3ccc(CO)cc3)C2)c2ccccc21 | -74.8
77 | COc1cccc(-c2nc(CS(=O)(=O)CC(=O)NCCCN3CCc4ccccc4C3)c(C)o2)c1 | -71.6
78 | CC(C)Sc1cc(N2CCOCC2)nc(-c2ccccc2)n1 | 2.76
79 | Cl.N=c1sccn1CC(=O)Nc1cccc(Oc2ccccc2)c1 | -65.5
80 | C/C(CC(=O)NCc1ccco1)=N\NC(=O)c1ccc([N+](=O)[O-])cc1Cl | 10.5
81 | CCN(CC(=O)Nc1c(F)cccc1F)C(=O)c1cc([N+](=O)[O-])ccc1N1CCCCC1 | -10.6
82 | O=C(Nc1ccccc1)OC1C2CCC1C(N1CCCCC1)CC2 (stereo not drawn) | -37.5
83 | CCCn1c(N2CCN(C(=O)/C=C/C(=O)O)CC2)nc2ccccc21 | 9.76
84 | O=C(NCCN1C(=O)S/C(=C\c2ccc(F)cc2)C1=O)C1CCN(S(=O)(=O)c2cccs2)CC1 | -7.1

— PMC4336329 (PLoS ONE, 2015)
